High-throughput results from PubChem.
Shown are actives, neighbours in structure and some others; about 7.7% of the full set was active somewhere.
HCMV antiviral: blocks human cytomegalovirus replication | HFF cells, HCMV-luciferase reporter, 72 h; hits give low values | activity change, negative = inhibition, % at 57.5 µM | 410,000 tested, 4.5% active; in the data active = activity change below about -60%; inconclusive = no clear call, values can overlap the other calls; inactive = above about -39%
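After 16 h attachment at 37C, HFF cells received test compound and HCMV-luciferase (1 PFU/cell); reporter luminescence read 72 h later, data normalized against buffer-only and known inhibitor Salinomycin.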
FMDV inh: antivirals against foot and mouth disease virus; FMDV antiviral cell-based qHTS; Potency, µM (doses to about 57.9 µM), for inactives: at the highest dose activity change, negative = inhibition, actives largely listed as inhibitors; 410,000 tested, 1.2% active; AID 1159524; calls by dose curve; tested in HEK293T cells; also: read-out not given here; potency is read from the fitted curve at half-maximal effect; nearly all actives have a fitted effect of over 45% in size
FBPA Giardia inh: Giardia lamblia aldolase inhibition; A8B2U2; purified Giardia FBPA; Potency, µM (highest dose often 59.6 µM), for the others: at the highest dose activity, negative = inhibition, usual class: inhibitors; 290,000 tested, 0.71% active; AID 2451; also: potency is read from the fitted curve at half-maximal effect; nearly all actives have a fitted effect of over 55% in size
Target sequence (A8B2U2 whole entry, looked up): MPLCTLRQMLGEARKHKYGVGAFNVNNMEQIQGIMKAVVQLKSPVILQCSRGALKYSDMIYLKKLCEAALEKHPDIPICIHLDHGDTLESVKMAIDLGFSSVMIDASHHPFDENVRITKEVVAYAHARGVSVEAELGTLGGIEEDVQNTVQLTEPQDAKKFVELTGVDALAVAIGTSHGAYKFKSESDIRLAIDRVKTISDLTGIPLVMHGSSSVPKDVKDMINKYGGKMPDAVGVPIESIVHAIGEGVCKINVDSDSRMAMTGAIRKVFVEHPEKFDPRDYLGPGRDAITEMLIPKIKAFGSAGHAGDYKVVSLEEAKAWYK
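40 nM FBPA preincubated 10 min at RT with compound (up to 57.5 uM final), then substrate plus GAPDH/TPI/NAD/arsenate coupling and diaphorase/resazurin added. Fluorescence read after 20 min at RT, 525/598 nm.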
Sm TGR block: inhibitors of Schistosoma mansoni thioredoxin glutathione reductase; 360,000 tested, 3% active; Q962Y6; purified TGR, DTNB reduction, TNB absorbance 405 nm; Potency, µM (highest dose often 114 µM), for the others: at the top dose activity change, negative = inhibition, most hits filed as inhibitors; AID 485364; also: potency is read from the fitted curve at half-maximal effect; nearly all actives have a fitted effect of over 60% in size
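Kinetic colorimetric format: TGR-catalysed, NADPH-driven DTNB reduction monitored via TNB absorbance. Enzyme dispensed at 20 nM; compound exposure 15 min at room temperature before reaction start.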
RE007 growth inh: less growth of the S. pombe RE007 Vpr strain | S. pombe RE007 Vpr strain, BacTiter-Glo ATP luminescence, 24 h | Potency, µM (highest dose often 92.2 µM), without a hit: top-dose activity change, negative = less growth, actives largely listed as inhibitors | 360,000 tested, 0.21% active | AID 651644; active = well fitted falling curve with a large enough effect; inconclusive = small, poorly fitted or top-dose-only effect; inactive = no such curve, though single readings can be large or run the other way; also: potency is read from the fitted curve at half-maximal effect; nearly all actives have a fitted effect of over 50% in size
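Fission yeast RE007 carrying one integrated HIV-1 vpr copy, seeded at OD 0.01 in PMG+AL medium with 23 nL pinned compound. Grown 24 h at 30 degrees; viability read by BacTiter-Glo luminescence after 5 min.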
TbPYK inhibitor: inhibitors of Trypanosoma brucei pyruvate kinase | 410,000 tested, 0.12% active | Potency, µM (titrated, usually from 76.8 µM), without a hit: top-dose activity, negative = inhibition, actives largely listed as inhibitors | TbPYK enzyme, Kinase-Glo Plus ATP luminescence, 45 min | Q57TT1; also: potency is read from the fitted curve at half-maximal effect; nearly all actives have a fitted effect of over 50% in size
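Activity of T. brucei pyruvate kinase was followed by Kinase-Glo Plus luminescence after the enzyme reacted 45 min at room temperature with 130 uM ADP (final) and substrate. Test compounds were added before ADP at multiple concentrations.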
Starred values were filed as active, the others as inactive; [ ] = dose if it differs, or a comment. Unless noted, calls follow the shape of the dose curve; as a rule, active = well fitted curve in the direction sought with a large enough effect; inconclusive = small, poorly fitted or top-dose-only effect, or another doubt; inactive = no such curve, though single readings can be large; an effect the other way counts as inactive or inconclusive. % is scaled to controls: 0 for no effect and ±100 for the full control effect.

Results for Cc1cc(N2CCCC(C(=O)Nc3cccc4ccccc34)C2)n2ncnc2n1 (stereo not given) ?
HCMV antiviral: -69*; FMDV inh: inconclusive; FBPA Giardia inh: 3%; Sm TGR block: 8%; RE007 growth inh: inconclusive; TbPYK inhibitor: 5%

Results for Cc1ccc(NC(=O)C2CCN(c3cnccn3)CC2)cc1 ?
HCMV antiviral: 20; FMDV inh: -14%; FBPA Giardia inh: -1%; Sm TGR block: 1%; RE007 growth inh: -13%; TbPYK inhibitor: -1%

What do the screens show for `N#Cc1nc(-c2ccc(OCc3ccccc3)cc2)oc1NCc1cccnc1`?
HCMV antiviral: inconclusive; FMDV inh: -26%; FBPA Giardia inh: -1%; Sm TGR block: 6%; RE007 growth inh: -21%; TbPYK inhibitor: -3%

What do the screens show for `CCCOc1ccc(C(C)(O)CN2CCOCC2)cc1` (stereo not given)?
HCMV antiviral: 9; FMDV inh: -24%; FBPA Giardia inh: -16%; Sm TGR block: 13%; RE007 growth inh: 11%; TbPYK inhibitor: -2%

Results for Cc1c(NC2(c3nnnn3-c3ccc(Br)cc3)CCCCC2)c(=O)n(-c2ccccc2)n1C ?
HCMV antiviral: 13; FMDV inh: 26%; FBPA Giardia inh: 7%; Sm TGR block: 3%; RE007 growth inh: 12%; TbPYK inhibitor: -4%

How did CC(C)(C)c1nc(SCC(=O)NNC(=O)c2ccccc2)c2ccccc2n1 do in these assays?
HCMV antiviral: -63*; FMDV inh: 0%; FBPA Giardia inh: 2%; Sm TGR block: -1%; RE007 growth inh: -4%; TbPYK inhibitor: 2%

What do the screens show for `O=C(c1ccoc1)N1CCCC(N2CCN(c3ccc(F)cc3)CC2)C1` (stereo not given)?
HCMV antiviral: -12; FMDV inh: -19%; FBPA Giardia inh: -1%; Sm TGR block: -4%; RE007 growth inh: 0%; TbPYK inhibitor: -7%

Results for COc1ccc(NC(=O)CSc2nc(-c3cccs3)cc(C(F)(F)F)n2)cc1OC ?
HCMV antiviral: -69*; FMDV inh: inconclusive; Sm TGR block: 5%; TbPYK inhibitor: 1%

Results for CC(C)c1nc(SCC(=O)Nc2ccc(N(C)C)cc2)c2ccccc2n1 ?
HCMV antiviral: -77*; FMDV inh: inconclusive; FBPA Giardia inh: 0%; Sm TGR block: -5%; RE007 growth inh: -2%; TbPYK inhibitor: -2%

How did Oc1ccc(NCc2ccccc2OCc2ccccc2)cc1 do in these assays?
HCMV antiviral: inconclusive; FMDV inh: 17%; FBPA Giardia inh: inconclusive; Sm TGR block: 14µM*; RE007 growth inh: -15%; TbPYK inhibitor: inconclusive

Results for CCn1c(CCNC(=O)c2cccs2)nnc1SCC(=O)Nc1cccc(Cl)c1 ?
HCMV antiviral: 2; FMDV inh: -10%; RE007 growth inh: -10%; TbPYK inhibitor: 3%

How did CCc1ccc2c(c1)C(=O)CCC2 do in these assays?
HCMV antiviral: -19; FMDV inh: 12%; RE007 growth inh: 9%; TbPYK inhibitor: 5%

What do the screens show for `COc1cccc(N2CCN(c3ncnc4c3[nH]c3ccc(F)cc34)CC2C)c1` (stereo not given)?
HCMV antiviral: -97*; FMDV inh: 2µM*; FBPA Giardia inh: -3%; Sm TGR block: -10%; RE007 growth inh: 6%; TbPYK inhibitor: -4%

What do the screens show for `Cc1ccc(SCCC(=O)NCC2CCCO2)cc1` (stereo not given)?
HCMV antiviral: 20; FMDV inh: 5%; FBPA Giardia inh: 0%; Sm TGR block: 3%; RE007 growth inh: 16%; TbPYK inhibitor: -2%

How did COc1cc(OC)cc(C(=O)N[C@H](C(=O)OCC(=O)Nc2ccc(C)cc2C)C(C)C)c1 do in these assays?
HCMV antiviral: -90*; FMDV inh: -8%; FBPA Giardia inh: 2%; Sm TGR block: 0%; RE007 growth inh: 5%; TbPYK inhibitor: -4%

What do the screens show for `N=c1c2c(n(Cc3ccc([N+](=O)[O-])cc3)c3c1CCC3)CCCC2`?
HCMV antiviral: -86*; FMDV inh: 0%; FBPA Giardia inh: 0%; Sm TGR block: -4%; RE007 growth inh: -15%; TbPYK inhibitor: -19%

Results for CNS(=O)(=O)c1ccc(NC(=O)Nc2cccc(F)c2)cc1 ?
HCMV antiviral: -101*; FMDV inh: -1%; FBPA Giardia inh: -1%; Sm TGR block: 12%; RE007 growth inh: -9%; TbPYK inhibitor: -3%

Results for O=S(=O)(Nc1ccc(-c2ccc(N3CCCC3)nn2)cc1)c1ccccc1Cl ?
HCMV antiviral: -34; FMDV inh: 33%; Sm TGR block: 1%; TbPYK inhibitor: -4%

How did Cc1ccccc1NC(=O)c1ccc(N(Cc2ccccc2)S(C)(=O)=O)cc1 do in these assays?
HCMV antiviral: inconclusive; FMDV inh: -2%; Sm TGR block: -1%; TbPYK inhibitor: 2%

Results for Clc1cccc(N/N=C/c2ccc(N3CCOCC3)cc2)c1 ?
HCMV antiviral: -27; FMDV inh: 28%; FBPA Giardia inh: 2%; Sm TGR block: -31%; RE007 growth inh: 172%; TbPYK inhibitor: 6%

How did CC(=O)C1=C(c2ccccc2)N(C(C)=O)n2c(nnc2C2CCCCC2)S1 do in these assays?
HCMV antiviral: -95*; FMDV inh: -27%; Sm TGR block: 5%; TbPYK inhibitor: 3%

How did N#C/C(=C\c1ccc(Oc2ccc(C(F)(F)F)cc2[N+](=O)[O-])cc1)c1nc2ccccc2[nH]1 do in these assays?
HCMV antiviral: -33; FMDV inh: 25µM*; Sm TGR block: 1%; RE007 growth inh: -11%; TbPYK inhibitor: 10%

Results for Cc1onc(C(=O)N2CCC(Cc3ccccc3)CC2)c1[N+](=O)[O-] ?
HCMV antiviral: -91*; FMDV inh: -14%; FBPA Giardia inh: 6%; Sm TGR block: -4%; RE007 growth inh: -1%; TbPYK inhibitor: -18%

Results for O=C1CC(c2ccco2)CC2=C1C=Nc1ccccc1N2 (stereo not given) ?
HCMV antiviral: inconclusive; FMDV inh: inconclusive; FBPA Giardia inh: 0%; Sm TGR block: 40µM*; RE007 growth inh: -2%; TbPYK inhibitor: -10%

What do the screens show for `Cc1[nH]c2ccccc2c1C(=O)C(=O)Nc1ccc2c(c1)OCCO2`?
HCMV antiviral: 82; FMDV inh: 25%; Sm TGR block: 6%; RE007 growth inh: -6%; TbPYK inhibitor: 11%

What do the screens show for `CC(C)CN1CCc2nc(Nc3ccc(F)cc3F)ncc2C1`?
HCMV antiviral: 58; FMDV inh: 46%; Sm TGR block: -2%; TbPYK inhibitor: -4%
